Laboratory results: PubChem BioAssay AID623870 (Broad Institute, 2012)
About 2,600 (0.67%) of roughly 390,000 compounds were called active. This is one part of a sample in which actives are shown more often than they occur.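 Rule for the calls: active = mean inhibition of replicates at least 50% and at least half of replicates each reaching 50%; inconclusive = half or more replicates reach 50% but mean below 50%; inactive = the rest.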

molecular target: Transforming acidic coiled-coil-containing protein 3 (Homo sapiens) (UniProt Q9Y6A5); assay: inhibitors of ARNT PAS-B binding to TACC3 – biochemical, AlphaScreen, single concentration, primary screen (AID 623870); details: AlphaScreen His-ARNT PAS-B/GST-TACC3 binding, luminescence; at 9.99 µM; hits give high values; TACC3 fragment carries E629A point mutation;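 note: 0% = complete ARNT plus TACC3 wells and 100% = ARNT alone without TACC3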

Row | Compound | inhibition
1 | CCCNC(=O)C[C@@H]1CC[C@H]2[C@H](COc3ccc(NC(=O)CCC)cc3C(=O)N2C)O1 | -12.3% (inactive)
2 | CCCNC(=O)Nc1ccc2c(c1)OC[C@@H](C)N(C(=O)c1ccccc1F)C[C@H](C)[C@@H](OC)CN(C)C2=O | -9.6% (inactive)
3 | COc1ccc(NC(=O)N(C)C[C@@H]2Oc3c(NC(=O)C4CCOCC4)cccc3C(=O)N([C@H](C)CO)C[C@@H]2C)cc1 | 26.5% (inactive)
4 | Cc1noc(C)c1S(=O)(=O)N(C)C[C@H]1OCCCC[C@@H](C)Oc2ccc(NC(=O)c3ccccc3)cc2C(=O)N([C@@H](C)CO)C[C@H]1C | -4.16% (inactive)
5 | COc1ccc(CN(C)C[C@H]2Oc3c(NC(=O)c4ccncc4)cccc3C(=O)N([C@H](C)CO)C[C@@H]2C)cc1 | -4.67% (inactive)
6 | COC(=O)CC1=NN(c2nc(C)cc(C)n2)C(=O)C1 | 13.9% (active)
7 | COc1ccc(Cc2nnc(SCC(=O)Nc3ccc(C)c(Cl)c3)[nH]c2=O)cc1 | -0.289% (inactive)
8 | O=C(NC[C@@H]1[C@@H](c2ccccc2)[C@H](CO)N1C(=O)Cc1cccnc1)C1CC1 | -0.188% (inactive)
9 | CC1CCN(S(=O)(=O)c2nnc(NC(=O)COc3ccccc3F)s2)CC1 | 31.3% (inactive)
10 | CCOc1ccc(-n2c(O)c(/C=N/Nc3nnc(C)c(=O)[nH]3)c3ccccc3c2=O)cc1 | 66.5% (active)
11 | C[C@@H]1CN([C@@H](C)CO)C(=O)c2cc(-c3cccc(F)c3)cnc2O[C@@H]1CN(C)Cc1ccccc1 | 1.97% (inactive)
12 | Cc1cc(C(=O)OCC(=O)NCc2ccco2)c(C)n1-c1ccccc1 | -8.94% (inactive)
13 | CNC(=O)C(=O)N/N=C/c1ccccn1 | 57.1% (active)
14 | COc1ccccc1-c1cnc2c(c1)C(=O)N([C@H](C)CO)C[C@H](C)[C@H](CN(C)Cc1cccnc1)O2 | 29.4% (inactive)
15 | C[C@@H]1CN([C@@H](C)CO)C(=O)Cc2cc(NC(=O)Nc3ccc(F)cc3)ccc2O[C@@H]1CN(C)C(=O)NC1CCCCC1 | 0.811% (inactive)
16 | COc1ccccc1-c1cnc2c(c1)C(=O)N([C@H](C)CO)C[C@@H](C)[C@@H](CN(C)Cc1ccncc1)O2 | -5.7% (inactive)
17 | Oc1c(CN2CCCC2)cc(COCc2ccccc2)c2cccnc12 | 64.5% (active)
18 | Clc1ccc(-c2cc(COc3ccccc3)no2)cc1Cl | 1.19% (inactive)
19 | CC(C)OC(=O)N(C)C[C@@H]1OCc2ccccc2-c2c(n(C)c3ccccc23)C(=O)N([C@H](C)CO)C[C@H]1C | 5.73% (inactive)
20 | COc1ccccc1-c1nnc(NC(=O)c2cccc(N3C(=O)CCC3=O)c2)o1 | 60.7% (active)
21 | CCCNC(=O)N(C)C[C@@H]1Oc2ncc(C#CCc3ccccc3)cc2C(=O)N([C@@H](C)CO)C[C@H]1C | -5.08% (inactive)
22 | O=C(CN1C(=O)C2C3C=CC(C3)C2C1=O)Nc1nc(-c2ccccn2)cs1 (configuration not stated) | 73.4% (active)
23 | O=C(Nc1ccccc1)Oc1cccc2cccnc12 | -7.89% (inactive)
24 | C[C@@H]1CN([C@H](C)CO)C(=O)c2cc(C#CC3(O)CCCC3)cnc2O[C@H]1CN(C)Cc1ccncc1 | -3.19% (inactive)

Row | Compound | inhibition
25 | COc1cccc(C(CC(=O)NCCN2CCOCC2)NS(=O)(=O)c2ccc(C)cc2)c1OC (configuration not stated) | -9.59% (inactive)
26 | CCCNC(=O)[C@H]1[C@H](CO)[C@H]2Cn3c(ccc(C4=CCCC4)c3=O)[C@H]2N1C(=O)CC | -1.64% (inactive)
27 | Cc1ccccc1CSc1nnc(-c2cccnc2)n1N | -2.01% (inactive)
28 | COCC#Cc1ccc2c(c1)O[C@@H](CN(C)Cc1ccccn1)[C@@H](C)CN([C@@H](C)CO)S2(=O)=O | -0.755% (inactive)
29 | CCN(CC)CCOc1ccc2c(c1)C(=NNC(=O)c1ccccn1)c1cc(OCCN(CC)CC)ccc1-2 | 58.8% (active)
30 | CCC(C)[C@@H](C(=O)N1CCNCC1)n1cc(CCCCN)nn1 (some centres not stated) | 7.8% (inactive)
31 | CC(NC(=O)COc1cccnc1[N+](=O)[O-])c1ccc(Cl)cc1Cl (configuration not stated) | 1.05% (inactive)
32 | O=C(CCNc1n[nH]c(=O)[nH]c1=O)N/N=C\c1ccc(Br)cc1 | 1.48% (inactive)
33 | CC(C)NC(=O)Nc1ccc2c(c1)C(=O)N([C@H](C)CO)C[C@H](C)[C@@H](CN(C)S(=O)(=O)c1ccc(F)cc1)OCCCC[C@H](C)O2 | -7.08% (inactive)
34 | C[C@@H]1CN([C@@H](C)CO)C(=O)c2cccc(NS(=O)(=O)c3cn(C)cn3)c2O[C@H]1CN(C)Cc1ccc(Cl)c(Cl)c1 | 4.82% (inactive)
35 | CC(Nc1nc(C(F)(F)F)nc2ccccc12)c1cccs1 (configuration not stated) | -5.59% (inactive)
36 | C[C@H]1CN([C@@H](C)CO)C(=O)c2cc(NC(=O)CCN3CCOCC3)ccc2O[C@@H]1CN(C)C(=O)Nc1ccc(C(F)(F)F)cc1 | 26.6% (inactive)
37 | CCOC(=O)c1cn[nH]c1NC(=S)Nc1ccccc1 | -4.6% (inactive)
38 | CNC(=S)N/N=C/c1ccc(N2CCOCC2)s1 | 46.8% (active)
39 | Cc1ccc(NC(=O)CNCc2ccccn2)cc1S(=O)(=O)N(C)C | 71% (active)
40 | CO[C@H]1CN(C)C(=O)c2cc(NC(=O)Nc3cccc(F)c3)ccc2OC[C@H](C)N(C(C)=O)C[C@H]1C | 28% (inactive)
41 | COc1cccc(-c2coc3cc4oc(=O)c(CC(=O)O)c(C)c4cc23)c1 | 17.2% (inactive)
42 | Nc1nnnn1/N=C/c1cccs1 | 3.88% (inactive)
43 | O=C(O)C[C@@H]1C[C@@H]2c3cc(NC(=O)Nc4ccccc4)ccc3O[C@@H]2[C@H](CO)O1 | -4.96% (inactive)
44 | O=c1nc(N/N=C/c2ccco2)cn[nH]1 | 5.23% (inactive)
45 | COCCNC(=O)C[C@H]1CC[C@@H]2[C@@H](COc3ccc(NC(=O)C4CCOCC4)cc3C(=O)N2C)O1 | -6.26% (inactive)
46 | CCCN(C)C[C@H]1Oc2ncc(-c3cccnc3)cc2C(=O)N([C@@H](C)CO)C[C@@H]1C | -0.744% (inactive)
47 | C[C@@H]1CN([C@H](C)CO)C(=O)c2cc(NC(=O)Nc3ccccc3)ccc2O[C@@H](C)CCCCO[C@@H]1CN(C)S(=O)(=O)c1ccc(F)cc1 | -3.52% (inactive)
